From PubChem
KCNQ2 inh = rat KCNQ2 potassium channel inhibitors, primary screen, cell-based, CHO-K1, FluxOR thallium flux, B-score; Potassium voltage-gated channel subfamily KQT member 2 (Rattus norvegicus), O88943; 20 min; hits give low values; B-score at 10 µM; 310,000 compounds, 1.1% hits; AID 2156, 2009;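 active = fluorescence ratio B-score at most minus 3 library SDs, with starting brightness B-score within 2 library SDs, cut at about -5.5 in these data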
KCNQ2 enhance = potentiators of rat KCNQ2 potassium channel; CHO-K1 KCNQ2, FluxOR thallium flux fluorescence; hits give high values; Potassium voltage-gated channel subfamily KQT member 2 (Rattus norvegicus), O88943; 310,000 compounds, 0.54% hits; B-score at 10 µM;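 active = fluorescence ratio B-score at least 3 SD of library B-scores, with initial fluorescence B-score within 3 of them, cut at about 5.3 in these data; same plate scores as AID 2156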;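 note: B-score of peak minus minimum over baseline fluorescence ratio after K+ and Tl+ stimulus; positive B-score means potentiation of KCNQ2 with more thallium influx and brighter signal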
Kir21 conf inh = mouse Kir2.1 channel blockers, retest, confirmation, cell-based, FluxOR thallium flux, duplicate; Kir2.1-expressing cells, FluxOR thallium flux fluorescence; hits give low values; Tl flux remaining, % of negative control (hits give low values), % at 10 µM; 2,300 compounds, 41% hits; AID 2032, 2009; shares compounds with KCNQ2 enhance;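 active = Primary-screen hit whose thallium flux fell at least 3 control SD below untreated wells in both duplicates, with normal baseline fluorescence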
Target sequence (P35561 whole entry, looked up): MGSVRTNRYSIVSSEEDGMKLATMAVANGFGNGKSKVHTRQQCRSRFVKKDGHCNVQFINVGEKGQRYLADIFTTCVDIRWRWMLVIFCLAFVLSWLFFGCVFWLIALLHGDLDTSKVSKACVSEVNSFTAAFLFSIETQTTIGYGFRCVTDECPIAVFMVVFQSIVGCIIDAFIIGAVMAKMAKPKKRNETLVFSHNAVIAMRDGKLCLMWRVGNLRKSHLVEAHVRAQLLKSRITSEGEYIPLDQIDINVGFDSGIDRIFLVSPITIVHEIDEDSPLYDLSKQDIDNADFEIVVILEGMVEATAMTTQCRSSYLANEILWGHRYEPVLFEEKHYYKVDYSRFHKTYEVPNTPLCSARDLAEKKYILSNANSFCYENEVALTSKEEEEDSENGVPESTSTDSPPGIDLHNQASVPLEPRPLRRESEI
HEK293 Tl flux = alters thallium flux in parental HEK293 cells, Kir2.1 counter-screen; FluxOR thallium flux fluorescence; 0% = unstimulated blank wells; shares compounds with KCNQ2 enhance; 2,300 compounds, 19% hits; FluxOR signal as % of negative control (100 = no effect), % at 10 µM; AID 2105;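 active = dye signal at least 3 control SD above or below untreated wells in both duplicates, raw fluorescence within 3, either direction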;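 note: percent is based on the flux ratio of peak minus minimum fluorescence over baseline F0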
CHO-K1 ctr = nonspecific thallium flux increase in parental CHO-K1, confirmation, counter-screen for KCNQ2 potentiator project, cell-based, FluxOR thallium flux, duplicate; activity increase over 3SD of controls, % at 10 µM; 1,200 compounds, 43% hits; AID 2282, 2010; parental CHO-K1 cells, FluxOR thallium flux fluorescence; zero = vehicle mean+3SD, 100% = vehicle-minus-blank window; shares compounds with KCNQ2 enhance;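 active = signal rise of at least 3 SD above the untreated control mean, in both duplicate wells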;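 note: counter screen of KCNQ2 potentiator hits so any rise reflects channel-independent effects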
KCNQ1 sel pot = human KCNQ1 channel potentiation off-target, confirmation, selectivity assay for KCNQ2 potentiator project, cell-based, CHO, FluxOR thallium flux; AID 2283, 2010; CHO KCNQ1 stable, FluxOR thallium flux fluorescence; beyond 3SD, as % of vehicle-control signal; shares compounds with KCNQ2 enhance; activation over 3SD threshold, % at 10 µM; 1,200 compounds, 28% hits;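 active = fluorescence ratio rise of at least 3 SD of vehicle wells above their mean, in both replicate wells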
KCNQ2 pot conf = rat KCNQ2 channel potentiators, confirmation, cell-based, CHO, FluxOR thallium flux, duplicate; AID 2287, 2010; potentiation, less the hit threshold, % at 10 µM; shares compounds with KCNQ2 enhance; 1,200 compounds, 68% hits; CHO-KCNQ2 cells, FluxOR thallium flux fluorescence;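 active = fluorescence ratio rising 3 SD or more over the vehicle control mean in both replicates, plus primary screen hit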;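 note: peak minus minimum thallium fluorescence divided by baseline after K/Tl stimulus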
Kir21 spec = mouse Kir2.1 channel activation off-target, confirmation, selectivity assay for KCNQ2 potentiator project, cell-based, HEK293, FluxOR thallium flux; AID 2345, 2010; shares compounds with KCNQ2 enhance; HEK293 Kir2.1, FluxOR thallium flux fluorescence; activity over 3SD threshold, % at 10 µM; 1,200 compounds, 2% hits;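 active = fluorescence ratio rise of at least 3 SD above the vehicle-control mean, seen in both replicates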
KCNQ2 W236L pot = potentiators of retigabine-insensitive KCNQ2 W236L, mechanism study for KCNQ2 potentiator project, cell-based, rat KCNQ2 W236L, CHO, automated patch clamp | shares compounds with KCNQ2 enhance | automated patch clamp current | current increase over 3SD of negative controls (%), hits give high values, % at 25 µM | 940 compounds, 10% hits | AID 2558, 2010;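 active = current increase at least 3 SD of the untreated controls above them in both duplicate recordings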
Large screens that a line does not name were inactive (follow-up assays come after a bar, where shown). The list is not random: actives were taken first. Their share in the collection is about 1.6%.

COc1cc(NC(=O)CSc2ncnc3sc4c(c23)CCC(C)C4)c(C(=O)O)cc1OC (stereo not drawn)	KCNQ2 enhance 19 | Kir21 conf inh inactive | HEK293 Tl flux 417% | CHO-K1 ctr inactive | KCNQ1 sel pot 36 | KCNQ2 pot conf 94 | Kir21 spec inactive | KCNQ2 W236L pot inactive
COc1ccc(S(=O)(=O)N(CC(=O)NCc2cccnc2)c2ccc(C)cc2)cc1OC	none
O=C(O)c1ccccc1Nc1cc(Cl)c2nonc2c1[N+](=O)[O-]	none
O=C(Cc1ccccc1)Nc1ccc2c(c1)CCC2	KCNQ2 enhance 6.5 | Kir21 conf inh inactive | HEK293 Tl flux inactive | CHO-K1 ctr 17 | KCNQ1 sel pot inactive | KCNQ2 pot conf 81 | Kir21 spec inactive | KCNQ2 W236L pot inactive
CSc1nc(C(C)C)ccc1CNC(=O)CC(C)c1ccccc1 (stereo not drawn)	KCNQ2 enhance 30 | Kir21 conf inh inactive | HEK293 Tl flux inactive | CHO-K1 ctr inactive | KCNQ1 sel pot 35 | KCNQ2 pot conf 112 | Kir21 spec inactive | KCNQ2 W236L pot inactive
COc1ccc(NS(=O)(=O)c2cc(C(=O)N3CCN(C/C=C/c4ccccc4)CC3)ccc2C)cc1	none (no result: KCNQ2 enhance)
COc1cccc(NC(=O)CCC(=O)Nc2cc(OC)c(NC(=O)c3cccs3)cc2OC)c1	none (no result: KCNQ2 enhance)
CCN(c1ccccc1)S(=O)(=O)c1cc2c(cc1C)NC(=O)CO2	none (no result: KCNQ2 enhance)
O=C(Cc1cccc(F)c1F)NC1CCCN(Cc2ccc(Cl)cc2)C1 (stereo not drawn)	KCNQ2 enhance 6.21 | Kir21 conf inh inactive | HEK293 Tl flux 218.5% | CHO-K1 ctr 115.5 | KCNQ1 sel pot inactive | KCNQ2 pot conf 16.5 | Kir21 spec inactive | KCNQ2 W236L pot inactive
COc1ccc(/C=C(\NC(=O)c2ccccc2)C(=O)N2CCCCC2)cc1OC	none
COc1ncccc1-c1nnn(-c2ccc(F)cc2)n1	none
COc1ccccc1N1CCN(S(=O)(=O)CCNC(=O)C2CC2)CC1	none (no result: KCNQ2 enhance)
CC(=O)NC(Cc1c[nH]c2ccccc12)C(=O)OCC(=O)Nc1cc(C)on1 (stereo not drawn)	none
c1ccc(N/N=C(\Cc2ncc[nH]2)c2ccccc2)cc1	none (no result: KCNQ2 enhance)
O=C(CSc1nnc(-c2ccco2)n1Cc1ccccc1)c1ccccc1	none (no result: KCNQ2 enhance)
Cc1cccc(NC(=O)C(=O)NNC(=O)c2ccc(C(C)(C)C)cc2)c1	KCNQ2 enhance 16 | Kir21 conf inh inactive | HEK293 Tl flux inactive | CHO-K1 ctr 22 | KCNQ1 sel pot 4.1 | KCNQ2 pot conf 44 | Kir21 spec inactive | KCNQ2 W236L pot inactive
C/C(N)=C(/C#N)C(=O)COC(=O)c1ccc(C#N)cc1	none (no result: KCNQ2 enhance)
CCC(C)n1cnc2c(c1=O)c1nc3ccccc3nc1n2Cc1ccc2c(c1)OCO2 (stereo not drawn)	none
Cc1cccc(NC(=S)NC(=O)c2ccc(Br)o2)c1C	KCNQ2 enhance 8.39 | Kir21 conf inh inactive | HEK293 Tl flux 147.5% | CHO-K1 ctr 46.9 | KCNQ1 sel pot inactive | KCNQ2 pot conf 28.3 | Kir21 spec inactive | KCNQ2 W236L pot inactive
CCOC(=O)N(Cc1ccccc1)Cc1ccc(C(=O)N[C@@H](Cc2ccccc2)C(=O)O)cc1	none
COc1ccc(Cn2nnnc2C(c2cc3cc(C)ccc3[nH]c2=O)N2CCN(C)CC2)cc1 (stereo not drawn)	none (no result: KCNQ2 enhance)
CCOc1ccc(N(CC(=O)N2CCOCC2)S(=O)(=O)c2ccc(F)cc2)cc1	none (no result: KCNQ2 enhance)
O=C(Nc1cccc(N2C(=O)C3CCCCC3C2=O)c1)c1ccccc1 (stereo not drawn)	none
Cc1ccc(NC(=O)[C@H](Cc2ccccc2)NC(=O)[C@@H]2Cc3ccccc3CN2)c(C)c1	none (no result: KCNQ2 enhance)
